Screening data deposited in PubChem by National Center for Advancing Translational Sciences (NCATS).
LDHA inh: LDHA (human) enzyme inhibition | P00338 | purified LDHA, NADH/diaphorase-resazurin fluorescence; stronger effect = lower value | activity change, % (values are at about 110 or 230 µM) | 480,000 compounds, 0.15% hits; in the data active = activity change below about -30%;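 note: plate controls were DMSO wells for no effect and wells without enzyme for full effect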
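Enzyme activity of human lactate dehydrogenase 5 (2 nM; 0.06 mM NADH, 0.2 mM pyruvate, 5 min, RT) is measured via a resazurin/diaphorase fluorescence readout of residual NADH.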
D1 antagonist: human D1 dopamine receptor antagonism; HEK293 TREx D1 cells, calcium flux, dopamine EC80; stronger effect = lower value; activity change, negative = inhibition, % at 10 µM; 360,000 compounds, 3.2% hits; in the data active = activity change below about -30%; note: % is set by controls: 0 for no effect and ±100 for the full control effect
Target sequence (P21728 whole entry, looked up): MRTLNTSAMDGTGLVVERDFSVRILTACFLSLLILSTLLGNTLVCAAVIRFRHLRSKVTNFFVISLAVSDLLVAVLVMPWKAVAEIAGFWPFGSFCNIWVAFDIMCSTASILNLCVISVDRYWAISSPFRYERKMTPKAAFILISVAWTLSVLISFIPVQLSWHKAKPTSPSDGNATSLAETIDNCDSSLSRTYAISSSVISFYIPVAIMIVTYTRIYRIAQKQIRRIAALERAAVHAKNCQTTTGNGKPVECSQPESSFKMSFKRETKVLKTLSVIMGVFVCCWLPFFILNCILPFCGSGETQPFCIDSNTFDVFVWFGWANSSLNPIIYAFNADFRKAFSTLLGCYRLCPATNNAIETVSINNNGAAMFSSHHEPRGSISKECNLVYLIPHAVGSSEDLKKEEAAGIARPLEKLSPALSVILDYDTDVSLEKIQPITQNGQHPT
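Kinetic fluorescence of a calcium dye serves as the read-out. D1-expressing Hek293 Trex cells, induced overnight at 30 C, are exposed to compound for 180 s before an EC80 dopamine addition, then read 180 s further.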
D1 potentiator: human D1 dopamine receptor positive modulation; HEK293 TREx D1 cells, calcium flux, dopamine EC20 potentiation; 360,000 compounds, 0.036% hits; potentiation, % at 10 µM; in the data active = potentiation above about 30%; note: 0% is about no effect
TRHR agonist: agonists of human TRH receptor; P34981; TRHR cells, calcium flux fluo-8, FDSS agonist mode; activation, % at 2 µM; 360,000 compounds, 0.18% hits; note: 0% is about no effect
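Fluo-8-loaded TRHR cells; 10 s baseline, compound added, kinetic Ca2+ fluorescence read 1/s, agonist mode.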
D1 agonist: human D1 receptor agonism; P21728; HEK293 T-REx D1 cells, calcium flux, agonist mode; activation, % at 2 µM; 360,000 compounds, 1% hits; AID 504660; note: 0% is about no effect
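Tetracycline-induced HEK293 TREx D1 cells, force-coupled to calcium signalling, were dye-loaded with a no-wash calcium kit. Compound was pin-added after a 10 s baseline. Fluorescence was read kinetically at 1 cycle/s for 180 s, with calcium rises flagged as agonism.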
TRHR PAM: TRH receptor (human) allosteric enhancement; TRHR cells, fluo-8 calcium fluorescence, EC20 TRH enhancement; 360,000 compounds, 0.66% hits; enhancement, % at 2 µM; in the data active = enhancement above about 30%; note: 0% is about no effect
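TRHR-expressing cells loaded with fluo-8 calcium dye were read kinetically (ex 480/em 530) during compound addition, then stimulated with an EC20 of TRH (10 nM final). Enhancement of the Gq-mediated intracellular calcium response was scored.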
Numbers without * were called inactive; . = no result shown. In the library only some 3.6% were active in any assay of this set; here they are far more common. Cut-off read from the data, not from the text of the source, unless noted: active = activation above about 30%; inactive = the rest.

SMILES	LDHA inh	D1 antagonist	D1 potentiator	TRHR agonist	D1 agonist	TRHR PAM
O=C(CCc1cccc(F)c1)NCc1ccc(F)cc1C(F)(F)F	6	.	.	.	.	.
Cc1csc(SCCn2c(N3CCN(c4ccccc4)CC3)nc3c2c(=O)[nH]c(=O)n3C)n1	-1	-64*	0	-1	-1	5
Cc1ccc2nc(N=C(N)N)nc(C)c2c1	-9	-52*	-9	0	1	-9
O=C(Nc1ccc(Cc2ccncc2)cc1)c1ccc(Cl)c([N+](=O)[O-])c1	-3	-34*	-6	0	8	1
NC(=O)c1ccsc1NS(=O)(=O)c1ccc([N+](=O)[O-])cc1	3	.	.	.	.	.
Cc1ccc(/C=C/C(=O)c2ccccc2O)cc1	-3	-5	1	0	1	1
Cc1nc2ccc(S(=O)(=O)NC(C(=O)N3CCn4c3nc3ccccc34)C(C)C)cc2s1 (stereo unspecified)	-2	-55*	-6	1	1	-12
Cc1ccc(-c2cnc(SCC(=O)Nc3ccccc3F)o2)cc1C	-7	.	.	.	.	.
CCCCCc1cc(=O)oc2c(C(CCN3CCCCC3)c3cc(OC)c(OC)c(OC)c3)c(OC)cc(OC)c12 (stereo unspecified)	5	15	2	3	18	6
COCc1c(C(=O)N/N=C/c2ccc(C)o2)nnn1-c1nonc1N	0	-11	.	0	4	-1
CCn1c(N2CCN(C(=O)c3ccco3)CC2)nc2ccccc21	-4	8	-6	0	3	1
O=C(NCCNC1CCC(c2ccccc2)CC1)c1ccc(F)cc1 (stereo unspecified)	-17	-37*	-10	2	52*	3
COc1cc2c(cc1OC)CN(C(=O)CCc1ncc(-c3ccc(Cl)cc3)o1)CC2	6	.	.	.	.	.
CCOc1cccc(CN(CC)CC2CCCN(CCc3cccc(OC)c3)C2)c1O (stereo unspecified)	-1	-17	-11	0	4	34*
COc1ccc(CNc2oc(-c3cccc([N+](=O)[O-])c3)nc2P(=O)(OC)OC)cc1	-5	.	.	.	.	.
CCN(CC)c1ccc(/C=C2\C(=O)c3ccc(C(=O)O)cc3C2=O)cc1	28	-8	9	106*	354*	24
Cc1ccc(C)c2[nH]c(=O)c(CN(CC3CCCO3)C(=S)NCc3ccco3)cc12 (stereo unspecified)	-5	-4	-2	0	1	9
COc1ccccc1N1CCN(S(=O)(=O)/C=C/c2ccccc2)CC1	-1	-37*	-2	0	1	-8
CCOC(=O)C(CC)Oc1ccc2c(=O)c(Oc3ccccc3Br)coc2c1 (stereo unspecified)	-31*	.	.	.	.	.
O=C(Nc1ccc(N2CCC(c3ccccc3)C2)c(C(=O)O)c1)c1cccc(Cl)c1 (stereo unspecified)	9	.	.	.	.	.
O=c1cc(CN2CCN(S(=O)(=O)c3ccccc3)CC2)nc2sc(-c3ccccc3Cl)nn12	-2	1	3	-1	0	1
COc1ccc(Cn2c(=O)c3oc4ccccc4c3n(Cc3ccccc3)c2=O)cc1	-5	-4	-1	0	2	35*
CSc1nc2c(c(=O)[nH]c(=O)n2C)n1Cc1ccccc1	0	2	1	0	5	31*
Nc1nccnc1C(=O)NCc1ccc(OC(F)F)cc1	1	.	.	.	.	.
CC(=O)Nc1ccc(OS(=O)(=O)c2c(C)cc(C)cc2C)cc1	1	-66*	-2	1	4	-5
SMILES	LDHA inh	D1 antagonist	D1 potentiator	TRHR agonist	D1 agonist	TRHR PAM
CCOC(=O)c1c(C)oc2nc(C)nc(NCCc3ccc(OC)c(OC)c3)c12	1	0	0	0	2	22
CC(=O)Nc1ccccc1-c1nc2ccccc2n(C(C)C(=O)c2ccc(C)c(C)c2)c1=O (stereo unspecified)	0	-3	-1	-1	51*	-5
Cc1nn(-c2ccccc2)c2nc(C(F)(F)F)[nH]c(=O)c12	-5	-5	-3	1	0	13
O=C(O)C1CCN(C(=O)c2csc(-c3ccc4c(c3)CCO4)n2)CC1	1	-34*	1	-1	3	-2
CC(C)NC(=O)Cn1c(=O)cnc2ccccc21	-11	-55*	-5	0	4	-1
O=C(Nc1ccccc1C(=O)Nc1nnc(C(F)(F)F)s1)c1ccccc1Cl	-12	-30*	-3	2	26	-9
COC(CC(=O)NNC(=S)Nc1ccc(Cl)cc1)OC	-2	-30*	4	0	3	2
N#Cc1c(N)n(CCc2ccc(F)cc2)c2nc3ccccc3nc12	13	-18	-8	0	0	2
O=C(Nc1c2c(nn1-c1ccc(F)cc1)CS(=O)C2)c1ccc2c(c1)OCO2 (stereo unspecified)	-1	14	-5	0	2	0
CC(C)OCCCNC(=O)c1cn(C)c2ccc(S(=O)(=O)N3CCCCCC3)cc2c1=O	-2	-34*	0	-1	4	4
N#C/C(=C/c1ccc2c(c1)OCO2)C(=O)OCC(=O)N1CCCCC1	9	.	.	.	.	.
CC(C)(C)NC(=O)CSc1nnnn1C(C)(C)C	-4	-38*	-10	0	4	-3
Cc1cc(C)cc(NC(=O)Cn2cc3c(n2)CCCCC3)c1	.	-1	0	-1	51*	1
Cc1ccc(O)c(NC(=O)c2cc([N+](=O)[O-])ccc2Cl)c1	-5	-30*	-4	-2	8	9
CS(=O)(=O)Nc1ccc(NC(=O)c2cc(-c3cccs3)on2)cc1	5	.	.	.	.	.
O=C(O)CSCC(=O)N(Cc1ccccc1)c1nc(-c2ccccc2)c(-c2ccccc2)s1	-1	-39*	-15	-2	9	4
CC12CC3(C)CC(CN)(C1)CC(CCN)(C2)C3	0	.	.	.	.	.
O=C(NCCc1ccccn1)C1CC1	10	.	.	.	.	.
COc1ccccc1OCC(=O)Nc1ccc(S(=O)(=O)N2CCOCC2)cc1	-1	-1	-1	0	0	-3
COc1ccc(-c2c(NC(=O)C(C)C)oc3ccccc3c2=O)cc1	0	.	.	.	.	.
Cc1oc(-c2cccc(Cl)c2)nc1CN1CCC(C(=O)NCCCN2CCN(c3cccc(Cl)c3)CC2)CC1	-3	-39*	-1	1	67*	1
CN=Cc1cc(C(C)(C)C)cc(C(C)(C)C)c1O	4	.	.	.	.	.
